A word on the Inhibition: it is the share of the control response that was lost under treatment. Lower therefore signals a response near the control.

Structures are written as SMILES.

One test concerns Plasmodium falciparum. The test is described as follows: GSK_TCMDC: Inhibition of Plasmodium falciparum Dd2 in whole red blood cells, using parasite LDH activity as an index of growth. Test compounds present at 2uM. The format is functional.
The molecule `O=C(NCCCCN1CCC(c2ccc3c(c2OCCO)CCCC3)CC1)c1sc(-c2ccc(C(F)(F)F)cc2)nc1CO` returned an Inhibition of 20%.

In turn, `O=S(=O)(c1cccc(Cl)c1F)N(CCC(O)(C(F)(F)F)C(F)(F)F)Cc1cccc(O)c1` came in with an Inhibition of 86%.

In turn, `Fc1ccc2[nH]c(-c3cccc(-c4ccc(CNCCN5CCNCC5)cc4)c3)nc2c1.O=C(O)C(F)(F)F` displayed an Inhibition of 0%.

The test system of another test is HepG2. As to the kind of experiment: GSK_TCMDC: Percent inhibition of human HepG2 cell line. Test compounds present at 10uM. The format is functional.
Take `CC(C)CNCc1ccc(-c2ccc(CNC3CCN(Cc4ccccc4)CC3)cc2)cc1.O=C(O)C(F)(F)F`: the Inhibition came out at 16%.

On to `Cc1cccc2nc(-c3ccc(-c4ccc(CNCc5cccc(N)c5)cc4)cc3)[nH]c12.O=C(O)C(F)(F)F`, for which the Inhibition came to 12%.

As for `CN(c1ccccc1C(=O)Nc1cc(Cl)ccc1Oc1ccccc1)S(=O)(=O)c1ccccc1`, the Inhibition is given as 47%.

For the molecule `CC1(C)CCC(=Cc2ccc(Cl)cc2)CC1(O)Cn1ccnc1` (stereo not drawn), the Inhibition is listed as 0%.

In turn, `CO/C(=C\C=C\c1cc2cc(Cl)c(Cl)cc2[nH]1)C(=O)NCC(C)(C)CN(C)C` had an Inhibition of 35%.

Regarding `Cc1ccccc1N1CCN(c2ccc(C(=O)Nc3ccccc3)cc2)CC1`, the Inhibition is reported as 22%.

`COc1cc(CNc2ccc(N3CCCC3)cc2)cc(Cl)c1OC` returned an Inhibition of 41%.

In the case of `Cl.N=C(NCCCc1ccccc1)c1cccc(C(=N)NCCCc2ccccc2)n1`, the Inhibition is 44%.

Regarding `O=C(NC1CC1)c1cnc(N2CCCC(c3ccccc3)C2)c(Cl)c1.O=C(O)C(F)(F)F` (stereo not drawn), the Inhibition is 6%.

In the case of `CC(C)COc1ccc(Cl)cc1Cc1ccc(-c2nc3c(F)cccc3[nH]2)o1`, the Inhibition is given as 15%.

As for `O=C(c1ccc(-c2ccc(-c3nc4cc(F)ccc4[nH]3)cc2)cc1)N1CCCCC1CN1CCC(O)C1` (stereo not drawn), the Inhibition is recorded as 24%.

In turn, `CN(C)CCNC(=O)N1CCCN(c2ncnc3cc(-c4ccc(Cl)cc4)sc23)CC1.O=C(O)C(F)(F)F` came in with an Inhibition of 41%.

`CN1CCC(NCc2cccc(-c3ccc(S(=O)(=O)NCCN4CCCC4)s3)c2)CC1.O=C(O)C(F)(F)F` gave an Inhibition of 10%.

`COc1ccc(CN(C)CCCOc2ccc(NC(=O)C=Cc3ccc(C(C)(C)C)cc3)cc2)cc1OC` yielded an Inhibition of 14%.

In turn, `Cc1ccc(-n2cc(CNCCCn3ccnc3)c(-c3cccc(C)c3)n2)cc1` returned an Inhibition of 9%.

With `Cc1ccc2[nH]c(-c3ccc(C=CC(=O)NC4CCN(Cc5ccccc5)CC4)cc3)nc2c1`, the Inhibition was 9%.

In the case of `CN(CCCNCc1cccc2ccccc12)CCCNCc1cccc2ccccc12.Cl`, the Inhibition is given as 93%.

For `COc1ccc(CN2CCC(NCc3cccc(C(F)(F)F)c3)CC2)cc1.O=C(O)C(F)(F)F`, the Inhibition is on record as 6%.

`CCn1cc(-c2cc(C(=O)Nc3ccc(OC)cc3C)c3ccccc3n2)c(C)n1` had an Inhibition of 0%.

In the case of `CCCc1cc(Cc2cnc(N)nc2N)cc(CC)c1OC.Cl`, the Inhibition was 4%.

On to `CC1(C)CN2CCCC2c2cc(NC(=O)/C=C/c3ccccc3Cl)ccc21.Cl` (stereo not drawn), for which the Inhibition was 20%.

In the case of `Cc1c(C(=O)N2CCc3cc4nccc(N5CCN6CCC[C@H]6C5)c4cc32)cnn1-c1ccc(C#N)cc1.Cl`, the Inhibition worked out at 0%.

As for `O=C(NCCc1ccccc1)N(Cc1cccc(-c2ccc(CNCCc3ccccc3)cc2)c1)C1CCN(Cc2ccccc2)CC1.O=C(O)C(F)(F)F`, the Inhibition is 94%.

Consider `NS(=O)(=O)c1cccc(-c2ccc3c(O)ncnc3c2)c1`, for which the Inhibition is recorded as 6%.

As to `C[C@H](Cc1ccc(C[C@@H](C)NCC(O)c2cc(Cl)c(N)c(Cl)c2)cc1)NCC(O)c1cc(Cl)c(N)c(Cl)c1` (stereo partly drawn), the Inhibition stood at 26%.

In the case of `COc1ccc2nc(C)cc(NC3Cc4ccccc4C3)c2c1.Cl`, the Inhibition is given as 20%.

Turning to `COc1ccc(CCN(C)CCOc2ccc(NC(=O)COc3ccc4sc5ccccc5c(=O)c4c3)cc2)cc1OC`, the Inhibition is listed as 99%.

On to `O=C(Cc1ccccc1)NC(c1ccco1)c1cc(Cl)c2cccnc2c1O` (stereo not drawn), for which the Inhibition is 44%.

For the molecule `COc1cccc(OC(C)(C)c2nc(N[C@@H](C)c3ccccc3)c3cn[nH]c3n2)c1`, the Inhibition is reported as 44%.

With `Cc1cccc2nc(-c3cccc(-c4ccc(NC(=O)C(C)CN5CCOCC5)cc4)c3)[nH]c12` (stereo not drawn), the Inhibition is recorded as 7%.

The molecule `Cn1cncc1C(=O)Nc1cccc(-c2csc(-c3nc4ccccc4[nH]3)c2)c1` registered an Inhibition of 15%.

Turning to `CC(C)(C)OC(=O)N1CCN(c2ccccc2NC(=O)c2cccc(C(F)(F)F)c2Oc2ccc(F)cc2)CC1`, the Inhibition worked out at 3%.

Turning to `COc1ccc(CNC2CCN(C)CC2)cc1-c1ccc(S(=O)(=O)NCCN2CCCC2)s1.O=C(O)C(F)(F)F`, the Inhibition stood at 2%.

As to `CCOC(=O)c1ccc(NC(=O)Nc2ccc(Cn3ncc(N4CCCNCC4)c(Cl)c3=O)cc2)cc1.O=C(O)C(F)(F)F`, the Inhibition turned out to be 2%.

`O=C(c1ccc(-c2ccc(-c3nc4ccccc4[nH]3)s2)cc1)N1CCCCC1CN1CCC(O)C1` (stereo not drawn) displayed an Inhibition of 18%.

The molecule `CCCCc1ccc(-c2nc(NC(=O)Nc3[nH]c(-c4ccccc4)nc3C(=O)OCC)c(C(=O)OCC)[nH]2)cc1` displayed an Inhibition of 0%.

The molecule `Cc1ccc([N+](=O)[O-])cc1NC(=O)N(CC(O)c1ccccc1)C1CCCCC1` (stereo not drawn) came in with an Inhibition of 11%.

The molecule `O=C(NCCCCN1CCC(c2ccc3c(c2OCCO)CCCC3)CC1)c1sc(-c2ccc(C(F)(F)F)cc2)nc1CO` returned an Inhibition of 37%.

`O=S(=O)(c1cccc(Cl)c1F)N(CCC(O)(C(F)(F)F)C(F)(F)F)Cc1cccc(O)c1`: the Inhibition came to 0%.

With `Fc1ccc2[nH]c(-c3cccc(-c4ccc(CNCCN5CCNCC5)cc4)c3)nc2c1.O=C(O)C(F)(F)F`, the Inhibition was found to be 9%.

(Values after ChEMBL document CHEMBL1157539, “Thousands of chemical starting points for antimalarial lead identification” (Nature, 2010).)
